Results taken from PubChem BioAssay AID1377 (University of Pittsburgh Molecular Library Screening Center, 2008).
Where “and” joins values, the source holds several entries; their conditions need not be identical. Equal values may be shown once. Out of some 220,000 compounds screened, about 830 (0.38%) were called active. The sample as a whole holds a higher share of actives than the screen did. Values without a mark were called inactive.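 Rule for the calls: active = activation, scaled between plate controls, above about 75% (limit read from the data); inactive = activation under that limit.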

Assay: inhibitors of zVAD-triggered necroptosis, primary screen, L929 cells (AID 1377);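 note: 0% = zVAD with DMSO and 100% = DMSO alone without zVAD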
Conditions: ATP luminescence, 24 h, at 10 µM, hits give high values; with zVAD 60 µM unless noted

Compound	viability rescue
Cc1nn(C)cc1CNC(=O)Nc1ccc(Cl)cc1	0.19%
Cc1nccn1CC(=O)N/N=C/c1ccc(O)c(O)c1	0.09% [with zVAD 20 µM]
CCC(=O)c1ccc(OCC(=O)Nc2ccc3nc(C)sc3c2)cc1	0.76%
CCOC(=O)N1CCN(C(=O)COc2ccc(Cl)cc2C)CC1	0.53%
COc1ccc(-c2csc(Nc3ccc(O)cc3)n2)cc1	93% (active)
Cc1cccc(-n2nc3c(c2NC(=O)c2ccc(Br)o2)CSC3)c1C	0.18% [with zVAD 20 µM]
OCC(CO)(CO)NCc1ccc(-c2ccccc2)cc1	3.78%
CC(C)=CCN1CCN(Cc2ccc(Oc3ncccn3)cc2)CC1CCO (stereo not given)	-0.77%
COc1cccc(/C=N/NC(=O)CNC(=O)c2ccc(S(=O)(=O)N3CCOCC3)cc2)c1OC	0.08%
CNC(=S)N/N=C/c1cn(Cc2ccc(C)cc2)c2ccccc12	0.34%
COC(=O)Cn1cc(/C=C/[N+](=O)[O-])c2ccccc21	-0.01%
Oc1ccc(-c2onc3ccc(Cl)cc23)cc1	82.9% (active)
COc1ccc(N=Cc2c(O)[nH]c3ccccc23)cc1OC	76.4% [with zVAD 20 µM] (active)
CCOc1ccc(C(=O)Nc2nccs2)cc1[N+](=O)[O-]	80.9% (active)
CCC(C)Sc1nnc(-c2c[nH]c3ccccc23)n1CCOC (stereo not given)	2.86% [with zVAD 20 µM]
Cc1ccccc1C(=O)N1CCC(C(=O)Nc2ccc(S(=O)(=O)N(C)C(C)C)cc2)CC1	-0.58%
COc1cccc(Nc2nc(N)c([N+](=O)[O-])c(NCc3ccco3)n2)c1	-0.44%
O=C(Nc1cccc(F)c1)N1C2CCC1CC(O)(c1cccnc1)C2 (stereo not given)	0.67%
COCCN(C(=O)c1ccccc1F)c1c(N)n(Cc2ccccc2)c(=O)[nH]c1=O	1.78%
Cc1cccc(C(=O)N2CCC(c3nc4ccccc4s3)CC2)c1	12.5%
COc1ccc(Br)c2c1C(=O)CC2	1.09%
Cc1cc(C)nc(-n2nc(C)cc2NC(=O)c2ccc(F)cc2F)n1	0.15%
COc1cc(/C=N\Nc2nc(-c3cccs3)c(NC(C)=O)s2)ccc1O	2.98%

Compound	viability rescue
Cc1ccccc1NC(=O)CNc1ccccc1N1CCCCC1	0.17% [with zVAD 20 µM]
Cc1ccc(CNC(=O)c2cccnc2Cl)cc1	0.12%
COc1cc(N=Cc2c(O)[nH]c3ccccc23)cc(OC)c1OC	78.4% [with zVAD 20 µM] (active)
NS(=O)(=O)c1cccnc1Nc1cccc(Cl)c1	-0.92%
COc1ccc(Nc2nc(-c3ccccc3)cs2)cc1	0.79%
O=C(c1ccncc1)c1ccc([N+](=O)[O-])cc1	1.69%
Cc1cc(-n2cnc(-c3cn(C)nc3C)n2)no1	80.2% (active)
Cc1cc(C)nc(-n2nc(C)cc2NC(=O)c2ccc(Br)o2)n1	82.2% [with zVAD 20 µM] (active)
COc1cc(OC)c(OC)cc1/C=N/Nc1ncnc2c1[nH]c1ccc(C)cc12	78.9% (active)
CC(=O)Nc1cccc(C(=O)Nc2nc(C)cs2)c1	-1.49%
CC(=O)Nc1cccc(-c2cnc3ccccc3n2)c1	82.7% (active)
COCCNC(=O)c1ccccc1NS(=O)(=O)c1ccc(C)c([N+](=O)[O-])c1	0.95%
CC1CCCC(C)N1/N=C/c1ccccc1OC(F)F (stereo not given)	2.14%
Cc1cccc(NC(=O)Nc2ccc3c(c2)OCO3)n1	75.5% (active)
C/C(=C/C(=O)N1CCN(C)CC1)C(=O)O	0.98%
Cc1nc(-c2ccccc2)sc1C(=O)/C=C/c1ccccc1	0.15% [with zVAD 20 µM]
CC(C)(C)NC(=O)C(=O)NCc1ccncc1	0.53%
Cc1cc(C)cc(NS(=O)(=O)c2ccc(F)cc2)c1	0.04%
CCOc1cc2[nH]c(=O)n(Cc3ccc(C(=O)NCCCN4CCCC4=O)cc3)c(=O)c2cc1OCC	0.03%
Brc1cc(/C=N/n2cnnc2)oc1Br	0.56%
COc1ccccc1-n1cnc2cc(C(=O)NCC3CCCO3)ccc21 (stereo not given)	1.84%
CC(=O)Nc1ccc(S(=O)(=O)NCC(=O)OCc2cc(=O)oc3ccc4ccccc4c23)cc1	0.62%
COc1ccc(C2CC(c3cccs3)Nc3nnnn32)cc1 (stereo not given)	2.51%

Compound	viability rescue
C/C(Cc1ccccc1)=N\NC(=O)CNC(=O)c1ccc2c(c1)OCCO2	0.03%
O=C(CCN1CCN(c2ccccc2)CC1)NNC(=S)Nc1ccccc1	1.61%
CCCOC(=O)c1c(NC(=O)c2cnn3c2NC(c2ccccc2)CC3C(F)(F)F)sc2c1CCCC2 (stereo not given)	7.75% [with zVAD 20 µM]
Cn1c(C(=O)NCCCN2CCN(c3cccc(Cl)c3)CC2)cc2c(=O)n(C)c3ccccc3c21	4.61%
O=C(Nc1cccnc1)c1cc([N+](=O)[O-])ccc1Cl	13.3%
O=C1NC(c2ccccc2)=NC1(Nc1ccccn1)C(F)(F)F (stereo not given)	1.82%
CCn1c(SCC(=O)Nc2nc3ccc(OC)cc3s2)nnc1-c1ccoc1C	88.1% [with zVAD 20 µM] (active)
COCCCNC(=O)c1ccc2c(c1)ncn2-c1ccccc1OC	13.6%
CCCN=C1NC(=O)C(CC(=O)NCCc2ccc(OC)c(OC)c2)S1 (stereo not given)	0.51% [with zVAD 20 µM]
COc1ccc(Nc2nc(Cl)nc(NCc3ccco3)n2)cc1	0.2% [with zVAD 20 µM]
Clc1ccc2nc(-c3ccccc3)nc(C(Cl)Cl)c2c1	37.5%
COc1cc2c(cc1O)[C@H](Cc1ccc(Oc3cc(C[C@@H]4NCCc5cc(OC)c(O)cc54)ccc3O)cc1)NCC2	5.53%
NC1=NC[C@@H](Cc2ccc(O)cc2)N1CC1CCCCC1	0.84%
COc1cc(NS(=O)(=O)c2ccc(N/C=C(\C=O)c3nc4cc(Cl)ccc4o3)cc2)nc(OC)n1	0.63%
Cc1cc(NC(=O)c2cnn3cccnc23)n(-c2ccccc2)n1	77.7% (active)
CSc1nc2c(c(=O)[nH]1)C(c1cccc(Cl)c1Cl)CC(=O)N2 (stereo not given)	0.3%
CC(C)NC(=S)NN=C1CCCCCCCCCCC1	0.38%
COc1ccc2nc(NC(=O)c3ccc(Br)s3)sc2c1	0.35%
Cn1cccc1C(=O)Nc1nccs1	66.4% [with zVAD 20 µM]
CC1CC(C)(C)n2c(O)c(N=NC(N)=S)c3cccc1c32 (stereo not given)	-0.69%
COc1ccccc1/C=C/CN1CCC(CO)(Cc2ccccc2)CC1	0.85%
CN1CCN(C2=NCCO2)CC1	1%
NC(=O)C1(N2CCCCC2)CCN(C2CC(=O)N(Cc3ccc(N4CCCC4=O)cc3)C2=O)CC1 (stereo not given)	0.13%

Compound	viability rescue
COc1cc(/C=N/Nc2nc3ccccc3s2)ccc1O	77.5% (active)
O=C(/C=C/c1cccs1)NCc1cccnc1	0.04%
OCCCNc1nccc(-c2cc(Nc3cccc(Cl)c3)ncn2)n1	103% (active)
C=CCn1c(P(C)(=O)O)nc2ccccc21	0.44% and 0.28%
COCCN1C2=C(COC(C)(C)C2)C(=S)NC1c1ccccc1 (stereo not given)	0.35%
O=C(c1ccco1)N1CCN(C(=O)c2ccc(COc3ccc(F)cc3)o2)CC1	77.8% [with zVAD 20 µM] (active)
Cc1nn(C)c(Oc2ccccc2)c1CCNS(=O)(=O)c1ccc(F)cc1	0.02% [with zVAD 20 µM]
CCC1CCCCN1CCCNC(=O)c1cc2c(Cl)nc3ccccc3c2s1 (stereo not given)	18%
COc1ccc(N2C(=O)C3C(C2=O)C(C(=O)c2ccccc2)N2CCCC32)cc1 (stereo not given)	-0.53%
c1ccc(Nc2nc(N3CCOCC3)c3ccccc3n2)cc1	-0.17%
Cc1cc(NC(=O)Nc2ccccc2)n(-c2ccccc2)n1	0.11% [with zVAD 20 µM]
Cc1noc(C)c1C(=O)OCC(=O)N1CCN(S(=O)(=O)c2ccc3ccccc3c2)CC1	0.85%
Cc1cc(C(=O)N2CCC(C(=O)O)CC2)c(C(F)(F)F)o1	-0.1%
COc1ccccc1OCc1ccc(C(=O)N2CCN(C)CC2)o1	0.99%
Cc1ccc(NC(=O)NC(=O)N(C2CCCCC2)S(=O)(=O)c2ccccc2)cc1	2.56%
O=C(Nc1cccc(-c2nc3ccccc3[nH]2)c1)c1ccc(C(=O)Nc2cccc(-c3nc4ccccc4[nH]3)c2)cc1	0.11%
Cc1nnc(OCC(=O)NCCC2=CCCCC2)c2ccccc12	0.41%
Cc1ccc(C)c(NC(=O)C2Cc3ccccc3CN2C(=O)OCc2ccccc2)c1 (stereo not given)	0.1% [with zVAD 20 µM]
Cn1c(=O)c2c(nc(NCc3ccccc3)n2CC(N)=O)n(C)c1=O	-0.38%
Cc1ccc(C(=O)Cn2cccn2)cc1	1.57%
CC(=O)NC1C(Oc2ccc(C=O)cc2)OC(COC(C)=O)C(OC(C)=O)C1OC(C)=O (stereo not given)	1.66%
